# Most compounds without a hit are left out; they make up all but 3.7% or so of the library.
# tim23-1 inh – tim23-1 yeast growth inhibition; S. cerevisiae tim23-1 growth, BacTiter-Glo luminescence, 24 h; inhibition, % at 20 µM; hit rate 1.3% among 330,000;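 active = growth inhibition of the mutant yeast at or above 50%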;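 also: temperature-sensitive mutant grown at 25 °C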
# TIM10 inh – growth inhibitors of TIM10 yeast strain. S. cerevisiae TIM10 strain growth, BacTiter-Glo luminescence, 24 h. inhibition, % at 10 µM. hit rate 1.4% among 330,000;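 active = inhibition of 40% or more at the single tested concentration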;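 also: wild-type TIM10 isogenic control strain grown at permissive 25 °C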
# NALP3 yeast inh – NALP3 inhibition in yeast | Yeast reconstituted NLRP3/ASC/caspase-1, beta-gal luminescence, 24 h | inhibition, % at 10 µM | hit rate 0.39% among 330,000 | AID 2825;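 active = inhibition of 50% or more; inactive = inhibition below 50%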
# tim10-1 inh – tim10-1 yeast growth inhibition | S. cerevisiae tim10-1 ts strain growth, BacTiter-Glo, 24 h | inhibition, % at 20 µM | hit rate 2.2% among 330,000;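 active = inhibition of at least 40%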;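 also: mutant grown at 25 °C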
# PfHsp90 set2 – inhibits growth of yeast expressing Plasmodium falciparum Hsp90; S. cerevisiae expressing PfHsp90, BacTiter-Glo ATP, 48 h; yeast lacking PDR1 and PDR3 efflux regulators; inhibition, % at 9.4 µM; hit rate 0.32% among 310,000; AID 504621;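 active = every replicate shows inhibition above about 80%, whatever the replicate mean, limit read from the data; inconclusive = mean inhibition reaches the set limit but some replicate falls short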
# NALP3 confirm – NALP3 inhibition confirmation in yeast; shares compounds with NALP3 yeast inh; AID 435006; inhibition, % at 10 µM; yeast expressing human NALP3, luminescence; hit rate 81% among 1,300; in the data active = inhibition above about 48%
# Casp1-ASC yeast – active in yeast caspase-1-ASC counter-screen for NALP3 inhibitors; hit rate 66% among 1,000; AID 488784; inhibition, % at 10 µM; shares compounds with NALP3 yeast inh; yeast expressing Caspase-1-ASC, luminescence counter screen
# NALP3 retest – retest-confirmed inhibitor of NALP3 in yeast; shares compounds with NALP3 yeast inh; yeast expressing human NALP3, luminescence read-out; inhibition, % at 10 µM; hit rate 53% among 1,000; AID 488794
# tim10-1 confirm – tim10-1 yeast growth inhibition, confirmed; S. cerevisiae tim10-1 ts strain growth, BacTiter-Glo, 24 h; AID 463213; inhibition, % at 20 µM; hit rate 56% among 7,400; shares compounds with tim10-1 inh;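 active = inhibition of yeast growth at or above a set limit in either of two repeat tests at 20 µM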;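 also: tim10-1 mutant grown at permissive 25 °C to find synthetic lethal compounds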
# tim10 confirm – confirmation of TIM10 yeast growth inhibitors | hit rate 63% among 4,600 | AID 463215 | inhibition, % at 10 µM | shares compounds with TIM10 inh | S. cerevisiae tim10 strain growth, BacTiter-Glo luminescence, 24 h;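 active = inhibition of yeast growth at or above a set limit in either of two replicates at 10 µM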; also: this counterscreen used the strain with wild-type TIM10
# tim23-1 confirm – tim23-1 yeast growth inhibition, confirmed; hit rate 83% among 4,400; S. cerevisiae tim23-1 growth, BacTiter-Glo luminescence, 24 h; inhibition, % at 20 µM; shares compounds with tim23-1 inh;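 active = inhibition above about 39% in either of two replicate wells at 20 µM, limit read from the data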;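 also: temperature-sensitive tim23-1 mutant grown at 25 °C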
# Hits are given with their value; 0 = inactive; ? = inconclusive; - = not tested or not shown. Rule as the data show it, unless noted: active = inhibition above about 50%; inactive = the rest.
SMILES,tim23-1 inh,TIM10 inh,NALP3 yeast inh,tim10-1 inh,PfHsp90 set2,NALP3 confirm,tim10-1 confirm,others
C[C@]12CCC(OC(=O)CCC(=O)O)CC1=CCC1C2CC[C@]2(C)C(=O)CCC12 (some centres not stated),0,0,59,0,0,66,-,Casp1-ASC yeast=57;NALP3 retest=0
C[C@]1(O)CCC2C3CC[C@H]4C[C@@H](OC(=O)CNC(=O)CN)CC[C@]4(C)C3CC[C@@]21C (some centres not stated),0,0,56,0,0,71,-,
Cc1ccc2c(c1)C1CN(C)CCC1N2C(=O)CCCN1C(=O)c2cccc3cccc(c23)C1=O (configuration not stated),0,0,0,0,0,-,-,
COCCO[C@H]1CC[C@@]2(C)C(=CCC3C2CC[C@@]2(C)C3CC[C@]2(C)O)C1 (some centres not stated),0,0,0,0,0,-,-,
CC12CN3CC(C)(CN(C1)C3c1cccs1)C2=O (configuration not stated),0,0,0,0,0,-,-,
CN1/C(=C\C=C\C2=[N+](C)c3ccc4ccccc4c3C2(C)C)C(C)(C)c2ccccc21,85,74,53,77,-,53,56,tim10 confirm=80;tim23-1 confirm=79
O=C(c1ccc2c(c1)N(Cc1ccccc1)CCS2)N1CCC2(CC1)OCCO2,0,0,0,42,0,-,0,
CCC(C)N1C(=O)NC(=O)C2(Cc3cc(C)ccc3N(C)C2)C1=O (configuration not stated),0,0,0,0,0,-,-,
O=C1c2ccccc2C(=O)N1Cc1nc2ccccc2c(=O)n1-c1ccc(Br)cn1,69,57,61,59,0,74,55,Casp1-ASC yeast=0;NALP3 retest=0;tim10 confirm=59;tim23-1 confirm=58
CC(=O)C1CCC2C3CCC4CC(O)CCC4(C)C3CCC12C (configuration not stated),56,0,59,0,0,69,-,Casp1-ASC yeast=60;NALP3 retest=58;tim23-1 confirm=49
Nc1c2c(nc3sc4c(c13)CCCC4)CCCC2,0,48,71,0,0,82,-,Casp1-ASC yeast=54;NALP3 retest=57;tim10 confirm=38
CCOC(=O)c1c(-n2c(C)cc(/C=C3\C(=O)NC(=O)N(C)C3=O)c2C)sc2c1CCCC2,0,0,0,0,0,-,-,
Cc1ccc(-c2cc(-c3ccc(C)cc3)[n+](-c3ccc(C(=O)O)cc3)c(-c3ccc(C)cc3)c2)cc1,0,0,0,0,0,-,-,
Oc1c(Br)c(Br)c(Br)c(Br)c1Br,66,49,66,52,0,71,65,Casp1-ASC yeast=74;NALP3 retest=91;tim10 confirm=44;tim23-1 confirm=58
Cc1c(CCN)ccc2c1[nH]c1ccccc12,0,0,0,41,0,-,0,
COc1ccc(C2=CC(c3ccc4c(c3)OCO4)c3c(c4ccccc4oc3=O)O2)cc1OC (configuration not stated),-,-,-,-,0,-,-,
O=C1NC(=O)N(c2ccccc2F)C(=O)/C1=C/c1ccc(Oc2ccc([N+](=O)[O-])cn2)cc1,0,0,0,0,0,-,-,
CCC1(c2ccccc2)C(=O)N(COC)C(=O)N(COC)C1=O,0,0,0,0,0,-,-,
C[C@]12CCC3C(C[C@@H](O)[C@H]4C[C@@H](O)CC[C@]34C)C1CC[C@@H]2O (some centres not stated),0,0,0,0,0,-,-,
CC(C)(O)C(=O)Nc1ccc([N+](=O)[O-])c(C(F)(F)F)c1,0,0,0,0,0,-,-,
CN1CC(C(=O)c2cccc(C(F)(F)F)c2)C(c2ccc(Cl)cc2)C1 (configuration not stated),0,0,0,41,0,-,0,
C=CCN1C(=O)c2ccccc2Sc2ccc(C(=O)N3CCC4(CC3)OCCO4)cc21,0,0,0,0,-,-,-,
COC(=O)C1=C(c2cccc(OCc3ccccc3)c2)C[C@@H]2CC[C@H]1N2C(=O)NCc1ccc([N+](=O)[O-])cc1,0,0,0,0,0,-,-,
CC1(C)C[C@H]2C=C(C=O)[C@]3(C=O)C[C@]3(C)[C@H]2C1,0,50,84,0,-,63,-,tim10 confirm=61
COc1cc2c(cc1OC)CN(c1ccc([N+](=O)[O-])c(C(F)(F)F)c1)CC2,0,54,50,60,0,0,55,tim10 confirm=0
SMILES,tim23-1 inh,TIM10 inh,NALP3 yeast inh,tim10-1 inh,PfHsp90 set2,NALP3 confirm,tim10-1 confirm,others
Cc1cc(/C=C2\C(=O)NC(=O)N(c3ccc(Cl)cc3)C2=O)c(C)n1-c1sc2c(c1C#N)CCCC2,0,0,0,41,0,-,0,
Cc1ccc(C[n+]2c(-c3ccc(C)cc3)cc(-c3ccc(C)cc3)cc2-c2ccc(C)cc2)cc1,56,58,78,50,?,76,43,Casp1-ASC yeast=72;NALP3 retest=75;tim10 confirm=50;tim23-1 confirm=60
CCCCn1c(O)c(/C=N/NC(=O)c2ccncc2)c(=O)[nH]c1=S,0,0,0,0,0,-,-,
O=C(NC(=C(Cl)Cl)P(=O)(c1ccccc1)c1ccccc1)c1ccccc1,0,0,0,0,0,-,-,
CC(=O)OCC(=O)[C@H]1CC[C@H]2[C@@H]3CC[C@H]4C[C@H](O)CC[C@]4(C)[C@H]3C(=O)C[C@]12C,0,0,56,0,0,71,-,Casp1-ASC yeast=53;NALP3 retest=53
Cc1nc2cc(-c3ccccc3)nn2c(C)c1CCC(=O)N1CCC2(CC1)OCCO2,0,0,0,0,-,-,-,
NCCc1c(Cc2ccccc2)[nH]c2ccccc12,0,0,0,0,-,-,-,
CCN(CC)S(=O)(=O)c1cc(NC(=O)C(C)N2CC=C(c3ccccc3)CC2)ccc1C (configuration not stated),0,0,0,40,0,-,0,
CC(=O)[C@H]1CC[C@H]2[C@@H]3CC[C@H]4C[C@H](O)CC[C@]4(C)[C@H]3C(=O)C[C@]12C,0,0,0,0,0,-,-,
CCn1nc(-c2ccccc2)nc2c(=O)n(C)c(=O)nc1-2,85,96,62,80,107,86,83,Casp1-ASC yeast=94;NALP3 retest=88;tim10 confirm=97;tim23-1 confirm=83
CCOc1cc2c(cc1OCC)-n1cccc1C(c1ccc(F)c(OC)c1)NC2 (configuration not stated),0,0,0,0,0,-,-,
C[N+]1(C)C2CC(OC(=O)[C@H](CO)c3ccccc3)CC1C1OC12 (some centres not stated),0,0,0,0,0,-,-,
O=C1c2ccccc2C(=O)N1Cc1nc2ccccc2c(=O)n1-c1cccnc1,0,0,0,0,0,-,-,

# Assay outcomes from PubChem BioAssay.
